Results: PubChem BioAssay (NCI)
About 79,000 compounds went through this panel and 15% of them were active in at least one assay; those are over-represented in the sample as a whole. Rule as the data show it: active = growth inhibition above about 70%; inactive = the rest.

Assays:
[1] = NCI Yeast Anticancer Drug Screen. Data for the rad50 strain (AID 155);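 also: 0% = growth of vehicle-only cultures of the same strain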; details: S. cerevisiae rad50 strain growth inhibition; at 50.0 µM; hits give high values
Summary of the method: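 DNA repair mutant yeast, compound exposure, growth read-out; inhibition is taken relative to vehicle.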

[2] = NCI Yeast Anticancer Drug Screen. Data for the mec2-1 strain (AID 157); details: S. cerevisiae mec2-1 strain, at 50.0 µM, hits give high values
Summary of the method: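 Readout is yeast growth inhibition, normalised to vehicle-treated controls, in the mec2-1 strain exposed to compound.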

[3] = NCI Yeast Anticancer Drug Screen. Data for the sgs1 mgt1 strain (AID 161);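 also: 0% = growth of cultures given vehicle only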; details: S. cerevisiae sgs1 mgt1 strain, at 50.0 µM, hits give high values
Summary of the method: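 Compounds are added to genetically altered yeast, and growth is compared with cultures given vehicle alone to give percent inhibition.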

[4] = NCI Yeast Anticancer Drug Screen. Data for the cln2 rad14 strain (AID 165);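 also: 0% = growth equal to vehicle treated cultures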; details: S. cerevisiae cln2 rad14 strain, at 50.0 µM, hits give high values
Summary of the method: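 Relative to vehicle controls, growth inhibition of compound-treated cln2 rad14 yeast was recorded.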

[5] = NCI Yeast Anticancer Drug Screen. Data for the bub3 strain (AID 167); details: S. cerevisiae bub3 mutant strain, at 50.0 µM, hits give high values
Summary of the method: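 In this screen, a yeast mutant lacking normal mitotic checkpoint function is challenged with compound. Relative growth versus vehicle gives the inhibition value.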

[6] = NCI Yeast Anticancer Drug Screen. Data for the mlh1 rad18 strain (AID 175); details: S. cerevisiae mlh1 rad18 strain growth inhibition; at 50.0 µM; hits give high values
Summary of the method: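 Test agents were incubated with a yeast strain of defined genotype (DNA damage repair defect). Inhibition of growth was derived by comparison with vehicle-exposed cultures.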

Measured: growth inhibition

C#CC(CCC)NCCCC (configuration not stated)
inactive: [1] 16.2% | [2] -8.95% | [3] -8.8% | [4] 3.05% | [5] -4.9% | [6] -1.95%

C=CCOc1c(C)cc(C(N)=O)cc1C
inactive: [1] 4.45% | [2] -6.85% | [3] 24.6% | [4] 18.9% | [5] 5.45% | [6] 51.4%

CCOC(=O)C(C(C)=O)C(c1ccc(N(C)C)cc1)c1ccc(N(C)C)cc1 (configuration not stated)
inactive: [1] 4% | [2] -4.35% | [3] -6.6% | [4] -2.4% | [5] 3.95% | [6] -3.4%

CCCCCCCCNCC(=O)O
inactive: [1] -20% | [2] -21.6% | [3] -5.35% | [4] 3.05% | [5] -13.1% | [6] -12.9%

CC(=O)NNc1nc(C)c(C(=O)NNC(=O)C(=O)Nc2ccc(Cl)cc2)s1
inactive: [1] 27% | [2] -0.4% | [3] 16.5% | [4] -63.2% | [5] 20% | [6] 22.9%

ON=C(c1ccccc1)c1ccccc1
inactive: [1] -0.15% | [2] -3.8% | [3] -2.05% | [4] -7.2% | [5] -1.95% | [6] -2.95%

O=C(c1ccccc1)N(C(=O)c1ccccc1)c1cccc[n+]1[O-]
inactive: [1] 4.4% | [2] -2.25% | [3] -1.75% | [4] -12.2% | [5] -10.2% | [6] -4%

Cc1ccccc1NC(=S)NC(=O)c1ccccc1
inactive: [1] 30.9% | [2] 19.2% | [3] 62.8% | [4] -34.8% | [5] 64% | [6] 48.2%

C[C@H]1C(=O)OCN1S(=O)(=O)C(C)(C)C
inactive: [1] -0.05% | [2] 25% | [3] 16.1% | [4] -1.8% | [5] 16.1% | [6] -2.95%

COc1ccc(C=Nc2cc([N+](=O)[O-])ccc2O)cc1
inactive: [1] 8.5% | [2] -2.75% | [3] 3.75% | [4] -9.45% | [5] 25.5% | [6] 3%

Cc1cc[n+](CC(=O)CC(O)(C(F)(F)F)C(F)(F)F)cc1
inactive: [1] -9% | [2] 5.7% | [3] 15.2% | [4] -4.1% | [5] -6.95% | [6] -1.6%

O=C(c1ccccc1)C(C(c1ccccc1)N1CCOCC1)N1CCOCC1 (configuration not stated)
inactive: [1] -19.1% | [2] 2.2% | [3] -4.55% | [4] -9.45% | [5] -5.7% | [6] 0.65%

COc1ccc(N=Nc2ccccc2)cc1
inactive: [1] 3% | [2] 3.8% | [3] -5.6% | [4] -10.6% | [5] -11.8% | [6] -4.95%

Nc1cc(C(Br)(Br)Br)nc2ccccc12
inactive: [1] 17.4% | [2] 7.45% | [3] 16.8% | [4] -0.2% | [5] -11% | [6] 31.8%

O=c1[nH]c(=O)n(C2OC(COP(=O)(O)OP(=O)(O)O)C(O)C2O)cc1F (configuration not stated)
inactive: [1] 1.4% | [2] -2.7% | [3] -11.4% | [4] -31.3% | [5] 0.75% | [6] -7%

CCCCNC(=O)c1cc2c(cc1Cl)Sc1nccn1S2(=O)=O
inactive: [1] -1.1% | [2] -0.3% | [3] 1.35% | [4] 9.2% | [5] 43.9% | [6] 28.6%

Cn1c(=O)sc2ccccc21
inactive: [1] 19.4% | [2] -18.2% | [3] 14.3% | [4] 15.1% | [5] -8.8% | [6] 25.6%

O=[N+]([O-])c1ccc(Nc2nc3ccccc3s2)cc1
inactive: [1] 6.75% | [2] 11.8% | [3] -24.7% | [4] -21.5% | [5] 5.75% | [6] 15.2%

O=c1ccc2c(-c3ccccc3S(=O)(=O)O)c3ccc(O)c(O)c3oc-2c1O
inactive: [1] 3.45% | [2] 13.3% | [3] -4.4% | [4] 11% | [5] 15.6% | [6] 4.4%

Cn1c(=O)nc2n(C)c3ccccc3cc-2c1=O
inactive: [1] 9.95% | [2] -12.4% | [3] -3.95% | [4] -6.85% | [5] -12.7% | [6] 1.8%

CN(C)C(=O)Nc1cccc2nsnc12
inactive: [1] 12.4% | [2] -2.75% | [3] 11% | [4] -50.5% | [5] -5.95% | [6] 29.6%

Cc1cc2ncn(C3CCCCO3)c2cc1C (configuration not stated)
inactive: [1] 8.25% | [2] -10.8% | [3] -9.4% | [4] 13.3% | [5] 3.85% | [6] -26.4%

CC(=O)NC1=C(N2CCC2C)C(=O)c2ccccc2C1=O (configuration not stated)
inactive: [1] -2.4% | [2] 0.8% | [3] 6.15% | [4] -4.4% | [5] -43.9% | [6] -11.4%

CCOC(=O)c1ccc(NC(=S)Nc2ccccc2S)cc1
inactive: [1] 16.4% | [2] 16.4% | [3] 22.9% | [4] 9.35% | [5] 10.1% | [6] 11.9%

CC12CCC(O)CC1=CCC1C2CCC2(C)C(C(O)CC(O)(C(F)(F)F)C(F)(F)F)CCC12 (configuration not stated)
inactive: [1] 30.1% | [2] 48% | [3] 47.9% | [4] 3.95% | [5] 25.9% | [6] 40.5%

CCC(=O)OC1CCC2(C)C(=CCC3C2CCC2(C)C(C(C)CCCC(C)C)CCC32)C1 (configuration not stated)
inactive: [1] 3.1% | [2] 7.6% | [3] -20.6% | [4] 4.45% | [5] -0.8% | [6] -12.2%

CSc1nc(Cl)nc2[nH]ncc12
inactive: [1] 11.3% | [2] -5.4% | [3] 1.1% | [4] -17.3% | [5] 4.45% | [6] 30.9%

CC(=O)Nc1ccc(NC(=O)Nc2cccc(Cl)c2C)cc1
inactive: [1] 2.75% | [2] -0.35% | [3] 3.05% | [4] 11.7% | [5] 17.4% | [6] 5.3%

O=C1c2ccccc2C(=O)N1CCS(=O)(=O)CCS(=O)(=O)CCN1C(=O)c2ccccc2C1=O
inactive: [1] -0.1% | [2] 4.95% | [3] -14.9% | [4] -37.5% | [5] -0.95% | [6] 4.5%

CN1CCCC1c1cccnc1.O=C(O)c1ccccc1O.O=C([O-])c1ccccc1[OH2+].O=C([O-])c1ccccc1[OH2+].O=C([O-])c1ccccc1[OH2+].[Mn+2] (configuration not stated)
inactive: [1] 1.55% | [2] -14.2% | [3] -10.3% | [4] -29.6% | [5] -45.8% | [6] 7.3%

O=NN(C(=O)NCCCl)c1[nH]c(=O)ncc1I
inactive: [1] -8.65% | [2] -9.7% | [3] -13.9% | [4] -25.2% | [5] 3.05% | [6] -6.1%

NC(=O)C[n+]1cccc(C(=O)Nc2ccccc2)c1
inactive: [1] 17.4% | [2] 4.45% | [3] 7.25% | [4] -43.2% | [5] 23.2% | [6] 10.7%

Cn1c(=O)c2c(nc3sc4nc5ccccc5nc4n32)n(C)c1=O
inactive: [1] -9.7% | [2] -15.9% | [3] -5.45% | [4] -25.4% | [5] -30.4% | [6] 13.1%

O=C(O)CCCC/C=C/CCCCCCC1C=CCC1 (configuration not stated)
inactive: [1] -23.4% | [2] -35.9% | [3] 9.8% | [4] 0.7% | [5] -3.65% | [6] 1.65%

Cc1ccc2c(c1)C(C)(C)CCC2
inactive: [1] -2.1% | [2] -18.4% | [3] -18.4% | [4] -59.6% | [5] -9.1% | [6] 4.95%

COc1ccc(NC(=O)Nc2ccc(NC(C)=O)cc2)c(OC)c1
inactive: [1] -6% | [2] -18.2% | [3] 14.5% | [4] 7.65% | [5] 17.1% | [6] 10.7%

CCc1cccc(CC)c1NC(=O)CC1SC(N)=NC1=O (configuration not stated)
inactive: [1] -4.45% | [2] -19.2% | [3] -1.95% | [4] 9.8% | [5] 15.7% | [6] -24.9%

CN(C)CCN1C(=O)CC[C@@]2(C)C1=CC[C@@H]1[C@@H]2CC[C@@]2(C)[C@H]1CC[C@]2(C)O
inactive: [1] -21.7% | [2] -12.8% | [3] -18.6% | [4] -11.1% | [5] -0.1% | [6] -9.15%

O=[N+]([O-])C(/C=C(\Cl)[N+](=O)[O-])=C(N1CCCCC1)N1CCCCC1
inactive: [1] 10.8% | [2] -1.8% | [3] 5.85% | [4] -5.55% | [5] 26.2% | [6] 18.1%

CC1=CC2=C(OCO1)C(=O)c1ccccc1C2=O
inactive: [1] 7.25% | [2] 14.6% | [3] -21.6% | [4] -17.1% | [5] 44.3% | [6] 8.95%

Nc1c(O)cccc1C(=O)O
inactive: [1] -16.2% | [2] -9.9% | [3] -4.45% | [4] 3.95% | [5] 5.1% | [6] -28.7%

CC(N)C(C)Cc1ccccc1 (configuration not stated)
inactive: [1] -20.2% | [2] -21.4% | [3] -19.7% | [4] 65.7% | [5] -31.9% | [6] -14.6%
